# Experimental data taken from article PMC7862700, “An all-to-all approach to the identification of sequence-specific readers for epigenetic DNA modifications on cytosine”.
# Legend:
# Experiment in all cases: DAPPL (digital affinity profiling via proximity ligation, sequencing); 10 mM Tris-HCl pH 7.5, 50 mM NaCl, 1 mM DTT, 4% glycerol, room temperature, 30 min; GST-TFs on glutathione beads, 16-mer random dsDNA library, 0.1% formaldehyde crosslink after washing; high values mean tight binding
# FLI1 = molecular target: T1, FLI1 (Homo sapiens, UniProt Q01543 1-452); settings: protein: recombinant; tags: N-terminal GST; dsDNA, one strand shown
# T1 sequence: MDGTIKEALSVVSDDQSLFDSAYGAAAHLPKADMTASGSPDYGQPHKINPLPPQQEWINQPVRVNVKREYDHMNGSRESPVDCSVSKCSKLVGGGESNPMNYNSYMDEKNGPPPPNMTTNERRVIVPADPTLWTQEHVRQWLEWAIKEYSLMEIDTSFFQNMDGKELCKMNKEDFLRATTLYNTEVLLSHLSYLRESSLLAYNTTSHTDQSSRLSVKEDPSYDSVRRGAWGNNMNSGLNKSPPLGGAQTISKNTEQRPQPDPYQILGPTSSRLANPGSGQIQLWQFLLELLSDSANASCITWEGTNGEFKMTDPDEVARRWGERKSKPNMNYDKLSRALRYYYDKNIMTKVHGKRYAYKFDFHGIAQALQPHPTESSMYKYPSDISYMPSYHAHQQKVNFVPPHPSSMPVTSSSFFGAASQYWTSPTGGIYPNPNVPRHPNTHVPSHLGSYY
# Method in brief: (§1)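 Each value of binding signal is a hexamer's read frequency for a factor divided by the same hexamer's frequency in the tag-only sample. Barcoded, bead-captured GST fusions of human transcription factors made in yeast were pooled with that sample and incubated with 200 nmole of a random double-stranded 16-mer DNA library in Tris/NaCl/DTT/glycerol buffer at room temperature for 30 min. Washing, 0.1% formaldehyde crosslinking, proximity ligation, PCR and Illumina NextSeq500 sequencing followed.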
# ELK1 = molecular target: T2, ELK1 (Homo sapiens, UniProt P19419 1-428); settings: protein: recombinant; tags: N-terminal GST; dsDNA, one strand shown
# T2 sequence: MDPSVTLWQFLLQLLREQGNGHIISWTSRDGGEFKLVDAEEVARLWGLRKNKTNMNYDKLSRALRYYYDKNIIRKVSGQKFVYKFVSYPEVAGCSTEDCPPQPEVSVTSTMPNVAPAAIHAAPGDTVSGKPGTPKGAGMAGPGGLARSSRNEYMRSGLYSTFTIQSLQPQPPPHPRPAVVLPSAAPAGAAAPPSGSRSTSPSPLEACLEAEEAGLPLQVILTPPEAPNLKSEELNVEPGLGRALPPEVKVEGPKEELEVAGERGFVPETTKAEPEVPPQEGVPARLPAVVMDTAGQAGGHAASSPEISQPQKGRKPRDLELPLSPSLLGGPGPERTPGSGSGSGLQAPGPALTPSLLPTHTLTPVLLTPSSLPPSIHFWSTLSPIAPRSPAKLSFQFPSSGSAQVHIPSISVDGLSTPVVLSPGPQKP
# Method in brief: as §1
# GABPA = molecular target: T3, GABPA (Homo sapiens, UniProt Q06546 1-454); settings: protein: recombinant; tags: N-terminal GST; dsDNA, one strand shown
# T3 sequence: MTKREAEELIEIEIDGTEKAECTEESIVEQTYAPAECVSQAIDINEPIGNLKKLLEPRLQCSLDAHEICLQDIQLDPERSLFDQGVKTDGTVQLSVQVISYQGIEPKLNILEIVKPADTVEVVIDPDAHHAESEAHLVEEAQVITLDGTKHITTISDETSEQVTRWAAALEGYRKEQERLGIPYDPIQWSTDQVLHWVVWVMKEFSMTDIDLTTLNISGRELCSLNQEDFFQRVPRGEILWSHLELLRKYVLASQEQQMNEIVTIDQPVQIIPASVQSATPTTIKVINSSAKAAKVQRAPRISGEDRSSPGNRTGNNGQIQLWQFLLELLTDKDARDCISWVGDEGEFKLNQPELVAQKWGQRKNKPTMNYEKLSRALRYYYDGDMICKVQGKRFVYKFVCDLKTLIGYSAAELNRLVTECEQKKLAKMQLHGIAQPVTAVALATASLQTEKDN
# Method in brief: as §1
# ERG = molecular target: T4, ERG (Homo sapiens, UniProt P11308 1-479); settings: protein: recombinant; tags: N-terminal GST; dsDNA, one strand shown
# T4 sequence: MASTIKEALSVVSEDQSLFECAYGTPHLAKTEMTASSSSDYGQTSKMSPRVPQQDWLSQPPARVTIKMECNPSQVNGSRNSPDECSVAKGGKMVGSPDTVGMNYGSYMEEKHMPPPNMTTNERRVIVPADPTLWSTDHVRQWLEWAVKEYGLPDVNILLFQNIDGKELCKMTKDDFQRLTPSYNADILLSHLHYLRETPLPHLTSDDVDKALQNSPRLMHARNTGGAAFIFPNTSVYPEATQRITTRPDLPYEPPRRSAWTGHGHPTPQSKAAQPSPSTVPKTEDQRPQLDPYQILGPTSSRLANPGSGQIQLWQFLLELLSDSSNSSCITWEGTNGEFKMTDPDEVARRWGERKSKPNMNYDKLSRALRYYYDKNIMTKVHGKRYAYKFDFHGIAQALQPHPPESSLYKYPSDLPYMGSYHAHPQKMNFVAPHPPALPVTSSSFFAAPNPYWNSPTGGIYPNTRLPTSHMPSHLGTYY
# Method in brief: as §1
# ELF1 = ELF1 (Homo sapiens, UniProt P32519 1-619); settings: protein: recombinant; tags: N-terminal GST; dsDNA, one strand shown
# ELF1, sequence (P32519 whole entry): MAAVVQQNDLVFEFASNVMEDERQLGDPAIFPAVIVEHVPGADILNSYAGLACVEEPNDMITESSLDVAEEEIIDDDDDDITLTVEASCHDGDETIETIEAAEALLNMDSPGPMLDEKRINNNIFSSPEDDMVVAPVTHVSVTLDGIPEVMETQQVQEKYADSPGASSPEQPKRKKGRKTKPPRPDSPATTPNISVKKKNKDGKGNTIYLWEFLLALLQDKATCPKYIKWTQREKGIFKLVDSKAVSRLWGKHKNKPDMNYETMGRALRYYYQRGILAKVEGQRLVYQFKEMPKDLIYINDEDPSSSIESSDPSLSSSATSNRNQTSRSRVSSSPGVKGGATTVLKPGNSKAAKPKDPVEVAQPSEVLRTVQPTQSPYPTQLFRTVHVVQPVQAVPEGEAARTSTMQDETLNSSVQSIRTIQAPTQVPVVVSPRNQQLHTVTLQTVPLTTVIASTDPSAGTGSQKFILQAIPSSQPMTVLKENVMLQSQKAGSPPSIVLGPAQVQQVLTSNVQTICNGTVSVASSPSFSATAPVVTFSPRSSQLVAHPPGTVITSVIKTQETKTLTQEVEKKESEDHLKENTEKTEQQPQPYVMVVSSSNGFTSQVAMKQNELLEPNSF
# Method in brief: as §1
# EHF = molecular target: T5, EHF (Homo sapiens, UniProt Q9NZC4 1-300); settings: protein: recombinant; tags: N-terminal GST; dsDNA, one strand shown
# T5 sequence: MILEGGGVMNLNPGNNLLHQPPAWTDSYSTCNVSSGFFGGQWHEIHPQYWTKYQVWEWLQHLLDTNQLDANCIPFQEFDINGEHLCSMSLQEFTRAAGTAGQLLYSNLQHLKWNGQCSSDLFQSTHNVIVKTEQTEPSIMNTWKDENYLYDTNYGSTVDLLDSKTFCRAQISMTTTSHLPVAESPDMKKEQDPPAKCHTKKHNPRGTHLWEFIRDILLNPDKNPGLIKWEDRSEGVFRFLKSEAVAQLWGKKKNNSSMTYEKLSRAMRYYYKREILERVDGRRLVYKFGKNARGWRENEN
# Method in brief: as §1
# SPI1 = SPI1 (Homo sapiens, UniProt P17947 1-270); settings: protein: recombinant; tags: N-terminal GST; dsDNA, one strand shown
# Method in brief: as §1
# SPIB = SPIB (Homo sapiens, UniProt Q01892 1-262); settings: protein: recombinant; tags: N-terminal GST; dsDNA, one strand shown
# SPIB, sequence (Q01892 whole entry): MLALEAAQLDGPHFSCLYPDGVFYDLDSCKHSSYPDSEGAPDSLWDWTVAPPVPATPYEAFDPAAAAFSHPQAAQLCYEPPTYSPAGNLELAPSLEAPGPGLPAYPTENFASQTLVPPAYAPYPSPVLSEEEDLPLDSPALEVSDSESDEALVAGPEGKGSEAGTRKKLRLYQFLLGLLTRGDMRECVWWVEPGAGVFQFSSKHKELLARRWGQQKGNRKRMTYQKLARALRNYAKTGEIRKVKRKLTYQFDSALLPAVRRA
# Method in brief: as §1
# ELK3 = molecular target: T6, ELK3 (Homo sapiens, UniProt P41970 1-407); settings: protein: recombinant; tags: N-terminal GST; dsDNA, one strand shown
# T6 sequence: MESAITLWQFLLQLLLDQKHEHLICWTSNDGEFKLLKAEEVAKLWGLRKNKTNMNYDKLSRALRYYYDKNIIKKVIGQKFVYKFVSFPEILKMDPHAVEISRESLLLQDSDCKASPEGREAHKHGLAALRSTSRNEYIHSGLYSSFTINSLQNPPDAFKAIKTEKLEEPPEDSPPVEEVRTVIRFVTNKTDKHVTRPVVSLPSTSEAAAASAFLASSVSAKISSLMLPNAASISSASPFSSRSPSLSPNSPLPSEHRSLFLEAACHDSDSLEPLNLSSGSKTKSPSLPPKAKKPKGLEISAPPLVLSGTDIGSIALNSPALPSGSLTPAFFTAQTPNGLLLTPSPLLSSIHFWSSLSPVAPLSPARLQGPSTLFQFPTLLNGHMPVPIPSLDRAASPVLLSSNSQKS
# Method in brief: as §1
# FEV = molecular target: T7, FEV (Homo sapiens, UniProt Q99581 1-238); settings: protein: recombinant; tags: N-terminal GST; dsDNA, one strand shown
# T7 sequence: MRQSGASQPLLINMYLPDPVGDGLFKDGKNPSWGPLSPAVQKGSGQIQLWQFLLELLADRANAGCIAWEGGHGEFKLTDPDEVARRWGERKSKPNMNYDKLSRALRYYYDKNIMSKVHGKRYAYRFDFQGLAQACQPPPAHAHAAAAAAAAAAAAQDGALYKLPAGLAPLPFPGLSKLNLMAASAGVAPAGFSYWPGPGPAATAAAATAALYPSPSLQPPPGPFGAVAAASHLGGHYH
# Method in brief: as §1
# ETV5 = ETV5 (Homo sapiens, UniProt P41161 1-510); settings: protein: recombinant; tags: N-terminal GST; dsDNA, one strand shown
# ETV5, sequence (P41161 whole entry): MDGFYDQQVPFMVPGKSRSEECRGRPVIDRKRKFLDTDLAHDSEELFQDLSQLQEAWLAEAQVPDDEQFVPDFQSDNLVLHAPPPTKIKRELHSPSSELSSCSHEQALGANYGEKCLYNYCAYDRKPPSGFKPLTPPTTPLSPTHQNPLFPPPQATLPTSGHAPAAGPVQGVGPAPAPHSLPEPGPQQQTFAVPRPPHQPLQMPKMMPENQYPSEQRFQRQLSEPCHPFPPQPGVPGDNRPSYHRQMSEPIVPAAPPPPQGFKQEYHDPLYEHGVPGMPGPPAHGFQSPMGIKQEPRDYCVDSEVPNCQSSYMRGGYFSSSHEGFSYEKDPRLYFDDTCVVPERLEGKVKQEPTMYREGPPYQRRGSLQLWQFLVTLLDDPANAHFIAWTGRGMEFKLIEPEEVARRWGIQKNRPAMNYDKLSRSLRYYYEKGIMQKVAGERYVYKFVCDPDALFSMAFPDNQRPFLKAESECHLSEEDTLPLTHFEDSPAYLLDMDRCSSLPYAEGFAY
# Method in brief: as §1
# HSF1 = HSF1 (Homo sapiens, UniProt Q00613 1-529); settings: protein: recombinant; tags: N-terminal GST; chain copies: 3; dsDNA, one strand shown
# HSF1, sequence (Q00613 whole entry): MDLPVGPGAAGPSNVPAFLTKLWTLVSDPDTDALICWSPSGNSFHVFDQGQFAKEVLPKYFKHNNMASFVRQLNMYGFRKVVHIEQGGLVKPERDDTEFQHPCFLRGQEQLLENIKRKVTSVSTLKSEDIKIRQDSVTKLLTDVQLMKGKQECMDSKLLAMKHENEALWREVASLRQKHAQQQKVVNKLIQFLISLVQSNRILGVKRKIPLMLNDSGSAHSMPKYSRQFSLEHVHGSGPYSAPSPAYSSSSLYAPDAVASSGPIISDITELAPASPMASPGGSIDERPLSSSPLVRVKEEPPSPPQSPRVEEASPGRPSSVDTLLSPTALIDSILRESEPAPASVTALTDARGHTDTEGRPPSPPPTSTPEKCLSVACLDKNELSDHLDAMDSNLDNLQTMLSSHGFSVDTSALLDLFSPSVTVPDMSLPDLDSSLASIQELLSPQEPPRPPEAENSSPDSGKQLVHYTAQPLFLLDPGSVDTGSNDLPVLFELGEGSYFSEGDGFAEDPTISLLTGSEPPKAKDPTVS
# Method in brief: as §1
# SPIC = molecular target: T8, SPIC (Homo sapiens, UniProt Q8N5J4 1-248); settings: protein: recombinant; tags: N-terminal GST; dsDNA, one strand shown
# T8 sequence: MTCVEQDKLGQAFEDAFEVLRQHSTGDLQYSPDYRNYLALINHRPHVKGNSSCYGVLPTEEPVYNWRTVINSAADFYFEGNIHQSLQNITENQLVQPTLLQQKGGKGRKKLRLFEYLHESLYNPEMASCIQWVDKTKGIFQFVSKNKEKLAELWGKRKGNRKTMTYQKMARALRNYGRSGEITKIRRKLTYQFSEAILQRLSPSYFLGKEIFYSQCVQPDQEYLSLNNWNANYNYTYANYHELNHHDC
# Method in brief: as §1
# ELF4 = ELF4 (Homo sapiens, UniProt Q99607 1-663); settings: protein: recombinant; tags: N-terminal GST; dsDNA, one strand shown
# ELF4, sequence (Q99607 whole entry): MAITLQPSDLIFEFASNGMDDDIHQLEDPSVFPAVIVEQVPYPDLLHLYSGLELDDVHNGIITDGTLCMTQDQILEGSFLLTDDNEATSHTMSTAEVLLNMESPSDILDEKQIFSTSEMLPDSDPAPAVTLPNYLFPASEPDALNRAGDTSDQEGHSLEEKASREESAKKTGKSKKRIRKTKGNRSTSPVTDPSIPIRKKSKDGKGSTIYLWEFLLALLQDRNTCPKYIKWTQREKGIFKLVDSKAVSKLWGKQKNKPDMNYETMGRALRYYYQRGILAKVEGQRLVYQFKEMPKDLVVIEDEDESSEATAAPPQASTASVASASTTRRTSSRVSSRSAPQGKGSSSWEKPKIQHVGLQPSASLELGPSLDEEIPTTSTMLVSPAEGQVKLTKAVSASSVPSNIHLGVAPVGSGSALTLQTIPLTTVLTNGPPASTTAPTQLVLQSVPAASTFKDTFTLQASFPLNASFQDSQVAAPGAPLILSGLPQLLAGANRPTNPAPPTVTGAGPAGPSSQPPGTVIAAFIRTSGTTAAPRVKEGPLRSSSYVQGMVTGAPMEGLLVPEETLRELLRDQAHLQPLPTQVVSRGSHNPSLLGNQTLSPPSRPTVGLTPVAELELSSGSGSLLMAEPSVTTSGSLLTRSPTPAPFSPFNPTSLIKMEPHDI
# Method in brief: as §1
# ELK4 = molecular target: T9, ELK4 (Homo sapiens, UniProt P28324-2 1-405); settings: protein: recombinant; tags: N-terminal GST; dsDNA, one strand shown
# T9 sequence: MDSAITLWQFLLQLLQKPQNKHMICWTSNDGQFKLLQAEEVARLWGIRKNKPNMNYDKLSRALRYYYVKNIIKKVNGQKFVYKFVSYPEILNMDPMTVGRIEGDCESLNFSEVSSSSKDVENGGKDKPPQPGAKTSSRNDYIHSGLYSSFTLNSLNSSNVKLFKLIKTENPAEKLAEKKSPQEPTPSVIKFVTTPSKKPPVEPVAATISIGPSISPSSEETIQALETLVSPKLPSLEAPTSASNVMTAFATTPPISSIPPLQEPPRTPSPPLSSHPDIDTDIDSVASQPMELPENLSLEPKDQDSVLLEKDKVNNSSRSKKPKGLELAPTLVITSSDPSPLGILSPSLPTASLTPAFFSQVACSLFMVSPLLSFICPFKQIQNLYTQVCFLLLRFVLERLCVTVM
# Method in brief: as §1
# ETV2 = molecular target: T10, ETV2 (Homo sapiens, UniProt O00321 1-342); settings: protein: recombinant; tags: N-terminal GST; dsDNA, one strand shown
# T10 sequence: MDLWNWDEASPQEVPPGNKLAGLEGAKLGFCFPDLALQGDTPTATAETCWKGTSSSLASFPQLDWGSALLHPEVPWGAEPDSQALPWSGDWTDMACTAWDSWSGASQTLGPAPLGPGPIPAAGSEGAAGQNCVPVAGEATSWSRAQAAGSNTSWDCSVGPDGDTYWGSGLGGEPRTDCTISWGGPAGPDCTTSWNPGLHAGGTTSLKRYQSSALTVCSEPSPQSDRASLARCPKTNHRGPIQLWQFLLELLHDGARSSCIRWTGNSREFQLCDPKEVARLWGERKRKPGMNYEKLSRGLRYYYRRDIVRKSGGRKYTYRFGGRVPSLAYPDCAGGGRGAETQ
# Method in brief: as §1
# ELF3 = molecular target: T11, ELF3 (Homo sapiens, UniProt P78545 1-371); settings: protein: recombinant; tags: N-terminal GST; dsDNA, one strand shown
# T11 sequence: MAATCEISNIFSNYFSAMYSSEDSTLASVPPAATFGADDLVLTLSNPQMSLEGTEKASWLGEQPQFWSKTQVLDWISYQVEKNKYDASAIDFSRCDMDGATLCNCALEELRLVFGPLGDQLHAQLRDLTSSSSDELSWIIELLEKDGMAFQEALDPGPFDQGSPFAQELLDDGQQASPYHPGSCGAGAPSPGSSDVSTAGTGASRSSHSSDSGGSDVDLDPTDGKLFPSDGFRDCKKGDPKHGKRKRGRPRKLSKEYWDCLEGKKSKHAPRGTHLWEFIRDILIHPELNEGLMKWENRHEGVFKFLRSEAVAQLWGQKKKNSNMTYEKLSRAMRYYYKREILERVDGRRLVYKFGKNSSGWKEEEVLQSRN
# Method in brief: as §1
# CRX = CRX (Homo sapiens, UniProt O43186 1-299); settings: protein: recombinant; tags: N-terminal GST; dsDNA, one strand shown
# CRX, sequence (O43186 whole entry): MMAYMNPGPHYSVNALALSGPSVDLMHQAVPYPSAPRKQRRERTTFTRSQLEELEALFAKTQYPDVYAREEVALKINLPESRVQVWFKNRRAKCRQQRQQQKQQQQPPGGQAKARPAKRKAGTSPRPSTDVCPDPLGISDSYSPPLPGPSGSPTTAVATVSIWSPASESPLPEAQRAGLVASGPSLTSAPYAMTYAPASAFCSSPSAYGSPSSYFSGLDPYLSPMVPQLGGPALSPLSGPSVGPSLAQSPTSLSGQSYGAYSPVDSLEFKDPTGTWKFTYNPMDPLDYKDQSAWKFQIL
# Method in brief: as §1
# ETV1 = ETV1 (Homo sapiens, UniProt P50549 1-477); settings: protein: recombinant; tags: N-terminal GST; dsDNA, one strand shown
# ETV1, sequence (P50549 whole entry): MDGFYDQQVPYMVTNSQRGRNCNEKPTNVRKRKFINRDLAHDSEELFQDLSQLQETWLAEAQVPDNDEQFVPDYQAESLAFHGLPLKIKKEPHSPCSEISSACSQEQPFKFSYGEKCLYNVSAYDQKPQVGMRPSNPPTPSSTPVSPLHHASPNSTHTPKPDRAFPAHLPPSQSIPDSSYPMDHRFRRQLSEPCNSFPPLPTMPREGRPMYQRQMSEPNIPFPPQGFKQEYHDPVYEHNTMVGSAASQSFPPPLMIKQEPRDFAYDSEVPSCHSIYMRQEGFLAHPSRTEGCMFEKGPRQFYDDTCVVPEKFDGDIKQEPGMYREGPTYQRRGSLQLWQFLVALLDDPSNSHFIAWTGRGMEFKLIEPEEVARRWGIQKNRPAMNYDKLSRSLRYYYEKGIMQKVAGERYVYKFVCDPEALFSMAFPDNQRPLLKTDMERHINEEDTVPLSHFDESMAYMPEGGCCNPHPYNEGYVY
# Method in brief: as §1
sequence,measurement,setting,value
ACTTCT,binding signal,FLI1,"1.49 fold enrichment (6-mer frequency, TF over GST control)"
same,binding signal,ELK1,"1.53 fold enrichment (6-mer frequency, TF over GST control)"
same,binding signal,GABPA,"1.5 fold enrichment (6-mer frequency, TF over GST control)"
same,binding signal,ERG,"1.43 fold enrichment (6-mer frequency, TF over GST control)"
same,binding signal,ELF1,"1.52 fold enrichment (6-mer frequency, TF over GST control)"
same,binding signal,EHF,"1.56 fold enrichment (6-mer frequency, TF over GST control)"
same,binding signal,SPI1,"1.62 fold enrichment (6-mer frequency, TF over GST control)"
same,binding signal,SPIB,"1.45 fold enrichment (6-mer frequency, TF over GST control)"
same,binding signal,ELK3,"1.48 fold enrichment (6-mer frequency, TF over GST control)"
same,binding signal,FEV,"1.4 fold enrichment (6-mer frequency, TF over GST control)"
same,binding signal,ETV5,"1.45 fold enrichment (6-mer frequency, TF over GST control)"
same,binding signal,HSF1,"2.1 fold enrichment (6-mer frequency, TF over GST control)"
same,binding signal,SPIC,"1.47 fold enrichment (6-mer frequency, TF over GST control)"
same,binding signal,ELF4,"1.49 fold enrichment (6-mer frequency, TF over GST control)"
same,binding signal,ELK4,"1.83 fold enrichment (6-mer frequency, TF over GST control)"
same,binding signal,ETV2,"1.37 fold enrichment (6-mer frequency, TF over GST control)"
same,binding signal,ELF3,"1.45 fold enrichment (6-mer frequency, TF over GST control)"
same,binding signal,CRX,"1.55 fold enrichment (6-mer frequency, TF over GST control)"
same,binding signal,ETV1,"1.47 fold enrichment (6-mer frequency, TF over GST control)"
